In PubChem BioAssay (EPA / NIEHS):
Results filed as inconclusive are left out. The source made the active and inactive calls. Rule for the calls, unless noted: active = hit-call score of the fitted dose curve at least 0.9, where 1 is the maximum; inconclusive = response in the unintended direction; inactive = score below 0.9.

Assays:
[1] = read-out: Thyroid Hormone Responsive (THRSP), THRSP (gene 7069); experiment: LTEA_HepaRG_THRSP: Life Technologies and Expression Analysis (LTEA) Assay for Thyroid Hormone Responsive (THRSP) using HepaRG (AID 2283536; active = hit-call score of the fitted dose curve at least 0.9, where 1 is the maximum; inactive = score below 0.9); settings: mRNA level, 48 h; actives raise or lower the signal
Procedure, shortened: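 THRSP transcript quantified by Fluidigm qRT-PCR against three housekeeping genes after 48 h chemical exposure of HepaRG cells in serum-free induction medium; eight-point half-log series, top 100 uM, 0.5% DMSO vehicle, duplicate wells.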

[2] = read-out: Cellular tumor antigen p53 (Homo sapiens) (UniProt P04637); experiment: LTEA_HepaRG_TP53: Life Technologies and Expression Analysis (LTEA) Assay for Tumor Protein P53 (TP53) using HepaRG (AID 2283537; active = hit-call score of the fitted dose curve at least 0.9, where 1 is the maximum; inactive = score below 0.9); settings: mRNA level, 48 h; actives raise or lower the signal
Procedure, shortened: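 Gain or loss of TP53 mRNA signal is scored relative to 0.5% DMSO after 48 h chemical treatment of HepaRG liver cells, tested in duplicate at eight half-log concentrations up to 100 uM.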

[3] = read-out: UDP glucuronosyltransferase (UGT1A1), UGT1A1 (gene 54658); experiment: LTEA_HepaRG_UGT1A1: Life Technologies and Expression Analysis (LTEA) Assay for UDP glucuronosyltransferase (UGT1A1) using HepaRG (AID 2283538; active = hit-call score of the fitted dose curve at least 0.9, where 1 is the maximum; inactive = score below 0.9); settings: mRNA level, 48 h; actives raise or lower the signal
Procedure, shortened: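 mRNA induction or loss of UGT1A1, by TaqMan qRT-PCR, in duplicate HepaRG wells after 48 h exposure to half-log dilutions topping at 100 uM; DMSO (0.5%) served as baseline.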

[4] = read-out: UDP glucuronosyltransferase (UGT1A6), UGT1A6 (gene 54578); experiment: LTEA_HepaRG_UGT1A6: Life Technologies and Expression Analysis (LTEA) Assay for UDP glucuronosyltransferase (UGT1A6) using HepaRG (AID 2283539; active = hit-call score of the fitted dose curve at least 0.9, where 1 is the maximum; inactive = score below 0.9); settings: mRNA level, 48 h; actives raise or lower the signal
Procedure, shortened: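 Measures mRNA change in HepaRG hepatic cells exposed 48 h to chemicals (eight-point, maximum 100 uM, 0.5% DMSO vehicle) in serum-free induction medium. Expression normalized to endogenous controls; DMSO served as negative control and baseline.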

[5] = read-out: X-box binding protein 1 (XBP1), XBP1 (gene 7494); experiment: LTEA_HepaRG_XBP1: Life Technologies and Expression Analysis (LTEA) Assay for X-box binding protein 1 (XBP1) using HepaRG (AID 2283540; active = hit-call score of the fitted dose curve at least 0.9, where 1 is the maximum; inactive = score below 0.9); settings: mRNA level, 48 h; actives raise or lower the signal
Procedure, shortened: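 Eight concentrations (half-log, highest 100 uM, 0.5% DMSO) tested in duplicate on HepaRG cells over 48 h in serum-free induction medium; qRT-PCR of XBP1 normalised to ACTB, GAPDH, POLR2A.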

[6] = LTEA_HepaRG_LDH_cytotoxicity: Cytotoxicity Assessment in the Life Technologies and Expression Analysis (LTEA) Assay (AID 2283563)
Procedure, shortened: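 Spent-medium LDH after 48 h chemical exposure of HepaRG cells in serum-free induction medium; eight concentrations, half-log dilutions from 100 uM, duplicate wells, fitted upward relative to 0.5% DMSO.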

[7] = Tanguay_ZF_120hpf_MORT_legacy: (Legacy) Oregon State University Tanguay Lab 120 Hour Post-fertilization zebrafish Assay for Mortality (AID 2283633)
Procedure, shortened: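 Single dechorionated Tropical 5D embryos were held with test chemical (0.64% DMSO final) from 6 to 120 hpf at 28C under foil. Deaths at 24 or 120 hpf were recorded as binary calls, analysed for increase over DMSO controls.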

[8] = Tanguay_ZF_120hpf_YSE_legacy: (Legacy) Oregon State University Tanguay Lab 120 Hour Post-fertilization zebrafish Assay for Yolk Sac Edema (AID 2283634)
Procedure, shortened: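 Single dechorionated embryos were held in sealed plates at 28C with test chemical (0.64% DMSO final) from 6 hpf until 120 hpf. Edema of the yolk sac was then recorded as a binary endpoint; non-mortality endpoints were skipped for dead embryos.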

[9] = Tanguay_ZF_120hpf_AXIS_legacy: (Legacy) Oregon State University Tanguay Lab 120 Hour Post-fertilization zebrafish Assay for Body Axis Malformation (AID 2283635)
Procedure, shortened: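 Each dechorionated embryo was exposed alone from 6 hpf, with DMSO at 0.64% (vol/vol) and trimethyltin chloride 5 uM as positive control. Axis malformation was recorded at 120 hpf unless the embryo had died.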

[10] = Tanguay_ZF_120hpf_EYE_legacy: (Legacy) Oregon State University Tanguay Lab 120 Hour Post-fertilization zebrafish Assay for Eye Malformation (AID 2283636);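 note: binary presence or absence of eye malformation scored by brightfield in 120 hpf larvae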
Procedure, shortened: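 Binary brightfield scoring of eye defects at 120 hpf after static exposure from 6 hpf of single pronase-dechorionated wild-type embryos (28C, 0.64% DMSO). Non-mortality endpoints omitted where embryos died; fit vs DMSO.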

[11] = Tanguay_ZF_120hpf_SNOU_legacy: (Legacy) Oregon State University Tanguay Lab 120 Hour Post-fertilization zebrafish Assay for Snout Malformation (AID 2283637)
Procedure, shortened: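 Binary snout-malformation call at 120 hpf in wild-type 5D embryos, chorion removed by pronase, under static exposure from 6 hpf at 28C (0.64% DMSO). Embryos dying by 24 or 120 hpf excluded.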

[12] = Tanguay_ZF_120hpf_JAW_legacy: (Legacy) Oregon State University Tanguay Lab 120 Hour Post-fertilization zebrafish Assay for Jaw Malformation (AID 2283638)
Procedure, shortened: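 Wild-type 5D embryos, chorion removed at 4 hpf, dosed singly from 6 hpf; 28C static, sealed, foil-covered, to 120 hpf. Endpoint: jaw defect yes/no (brightfield); mortality excludes scoring.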

[13] = Tanguay_ZF_120hpf_OTIC_legacy: (Legacy) Oregon State University Tanguay Lab 120 Hour Post-fertilization zebrafish Assay for Otic Vesicle Malformation (AID 2283639)
Procedure, shortened: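 Wild-type zebrafish larvae, whole-embryo exposure from early stage to 120 hpf at 28C. Binary brightfield scoring of otic vesicle morphology, fitted in the positive direction against the DMSO baseline.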

[14] = Tanguay_ZF_120hpf_PE_legacy: (Legacy) Oregon State University Tanguay Lab 120 Hour Post-fertilization zebrafish Assay for Pericardial Edema (AID 2283640)
Procedure, shortened: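 Zebrafish larvae are exposed from early development to 120 hpf at 28C, with 0.64% DMSO final. Each surviving larva receives a yes/no pericardial edema call by brightfield imaging, analysed relative to the DMSO baseline.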

[15] = Tanguay_ZF_120hpf_BRAI_legacy: (Legacy) Oregon State University Tanguay Lab 120 Hour Post-fertilization zebrafish Assay for Brain Malformation (AID 2283641)
Procedure, shortened: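 Static exposure of staged wild-type embryos until 120 hpf, kept at 28C with light excluded and final DMSO of 0.64% (vol/vol). Presence or absence of brain malformation was noted under brightfield; mortality precluded scoring.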

[16] = Tanguay_ZF_120hpf_SOMI_legacy: (Legacy) Oregon State University Tanguay Lab 120 Hour Post-fertilization zebrafish Assay for Somite Malformation (AID 2283647)
Procedure, shortened: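 Somitogenesis defects are recorded as binary calls in whole larvae at 120 hpf after continuous static chemical exposure starting at 6 hpf in dechorionated 5D embryos. DMSO serves as negative control and baseline.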

[17] = Tanguay_ZF_120hpf_PFIN_legacy: (Legacy) Oregon State University Tanguay Lab 120 Hour Post-fertilization zebrafish Assay for Pectoral Fin Malformation (AID 2283648);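 note: each larva judged yes or no for fin defect by brightfield with dead larvae skipped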
Procedure, shortened: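 Pectoral fin malformation was recorded as a binary endpoint at 120 hpf in wild-type Tropical 5D larvae, which had been dechorionated and exposed statically from 6 hpf at 28C in 0.64% DMSO. Dead embryos were excluded.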

[18] = Tanguay_ZF_120hpf_CFIN_legacy: (Legacy) Oregon State University Tanguay Lab 120 Hour Post-fertilization zebrafish Assay for Caudal Fin Malformation (AID 2283649)
Procedure, shortened: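 Single dechorionated 5D wild-type embryos are dosed at 6 hpf (final DMSO 0.64%) and held statically at 28C. Caudal fin malformation is recorded as present or absent at 120 hpf under brightfield, excluding dead embryos.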

[19] = Tanguay_ZF_120hpf_PIG_legacy: (Legacy) Oregon State University Tanguay Lab 120 Hour Post-fertilization zebrafish Assay for Pigmentation Malformation (AID 2283650)
Procedure, shortened: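 Pigment malformation recorded as a binary call at 120 hpf in zebrafish (Tropical 5D) exposed singly from 6 hpf after pronase dechorionation. Static, sealed, 28C exposure, 0.64% DMSO; mortality excludes scoring; positive-direction fit against DMSO.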

[20] = Tanguay_ZF_120hpf_CIRC_legacy: (Legacy) Oregon State University Tanguay Lab 120 Hour Post-fertilization zebrafish Assay for Circulatory Malformation (AID 2283651)
Procedure, shortened: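 Binary circulatory-malformation call at 120 hpf via brightfield imaging, relative to DMSO controls. Embryos (5D strain, chorion removed) received static, light-shielded exposure at 28C.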

Measured: outcome

Sequence of Cellular tumor antigen p53 (Homo sapiens) (P04637 whole entry, looked up): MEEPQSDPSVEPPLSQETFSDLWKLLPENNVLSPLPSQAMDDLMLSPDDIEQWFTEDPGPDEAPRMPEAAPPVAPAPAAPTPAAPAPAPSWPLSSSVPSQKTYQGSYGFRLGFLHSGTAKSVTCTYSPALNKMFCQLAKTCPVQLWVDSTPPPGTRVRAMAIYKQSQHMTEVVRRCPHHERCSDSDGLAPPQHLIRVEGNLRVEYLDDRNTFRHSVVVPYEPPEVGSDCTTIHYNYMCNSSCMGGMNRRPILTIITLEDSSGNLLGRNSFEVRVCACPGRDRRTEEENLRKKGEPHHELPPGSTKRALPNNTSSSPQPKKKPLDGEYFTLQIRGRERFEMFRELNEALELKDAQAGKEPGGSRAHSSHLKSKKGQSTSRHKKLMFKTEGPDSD

O=C(CCl)c1ccccc1
inactive: [1] | [2] | [3] | [4] | [5] | [6] | [7] | [8] | [9] | [10] | [11] | [12] | [13] | [14] | [15] | [16] | [17] | [18] | [19] | [20]
